# Compounds with a hit are over-represented: about 2.6% of the library has one in this group of screens.
# Cruzain inh Det: qHTS Assay for Promiscuous and Specific Inhibitors of Cruzain (with detergent) | Cruzipain (Trypanosoma cruzi), P25779 | purified cruzain, Z-FR-AMC fluorescence, 0.01% Triton | Potency, µM, without a hit: max response, negative = inhibition, most hits filed as inhibitors | hit rate 0.43% among 200,000 | AID 1478, 2009;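 further: plate controls were neutral wells for no effect and buffer without enzyme for full effect; nearly all actives have a fitted effect of over 40% in size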
# Target sequence (P25779 123-467 limits assumed): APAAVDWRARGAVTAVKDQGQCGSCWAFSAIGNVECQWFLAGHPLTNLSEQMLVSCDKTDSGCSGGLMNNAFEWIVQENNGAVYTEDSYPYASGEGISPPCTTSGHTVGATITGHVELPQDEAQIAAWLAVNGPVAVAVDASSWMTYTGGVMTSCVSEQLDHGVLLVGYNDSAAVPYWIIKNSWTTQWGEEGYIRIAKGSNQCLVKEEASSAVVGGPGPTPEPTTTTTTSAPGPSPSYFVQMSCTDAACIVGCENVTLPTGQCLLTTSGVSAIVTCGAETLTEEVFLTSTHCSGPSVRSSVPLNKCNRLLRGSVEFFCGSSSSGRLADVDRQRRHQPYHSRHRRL
#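 15 min RT preincubation of 1.5 nM cruzain with compound, then 2 uM Z-FR-AMC added; kinetic AMC fluorescence, 60 s delta. Triton X-100 0.01%, pH 5.5.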
# Cruzain noTriton: qHTS Assay for Promiscuous and Specific Inhibitors of Cruzain (without detergent) | Cruzipain (Trypanosoma cruzi), P25779 | purified cruzain, Z-FR-AMC fluorescence, no detergent | Potency, µM, inactives show max response, negative = inhibition, most hits filed as inhibitors | hit rate 2.3% among 200,000;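 further: plate controls were enzyme without inhibitor for no effect and buffer without enzyme for full effect; nearly all actives have a fitted effect of over 40% in size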
#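 Purified cruzain at 1.5 nM, pre-incubated 15 min with compound at room temperature in 100 mM sodium acetate pH 5.5, 5 mM DTT, 0.00005% Triton X-100. Reaction started with 2 uM Z-FR-AMC; AMC fluorescence increase over 60 s gives rate.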
# The depositor's hits bear a star; ? = inconclusive. The call rests on the fitted dose curve; in most records, active means well fitted curve in the direction sought with a large enough effect; inconclusive means small, poorly fitted or top-dose-only effect, or another doubt; inactive means no such curve, though single readings can be large; an effect the other way counts as inactive or inconclusive. Potency means the concentration at half of the fitted maximal effect.
SMILES,Cruzain inh Det,Cruzain noTriton
Cc1cccc(C(=O)Nc2ccc3nc(SCC(=O)N4CCCC4)sc3c2)c1,-11%,?
Clc1ccccc1CN1CCN(c2ccccc2Cl)CC1,-3%,8%
COc1ccccc1C(=O)Nc1ccc(C(=O)OCc2cc(=O)n3ccsc3n2)cc1,1%,5%
CC(C)c1ccc(CNc2nc(-c3ccco3)nn2S(=O)(=O)c2ccc3ccccc3c2)cc1,0%,10µM*
O=C(Nc1ccc(S(=O)(=O)N2CCCC2)cc1)C1COc2ccccc2O1 (stereo not drawn),-5%,1%
Cc1cc(/C=N/Nc2ccc([N+](=O)[O-])cn2)c(C)n1-c1ccccc1,-2%,4µM*
C=CCN(CC=C)S(=O)(=O)c1ccc(NC(=S)NC(=O)/C=C/c2cccc3ccccc23)cc1,3%,4µM*
CS(=O)(=O)c1ccc(Sc2nc3ccccc3s2)c([N+](=O)[O-])c1,-4%,-21%
CC1=NN(c2nc(-c3ccc(C)cc3)cs2)C(=O)C1N=Nc1cccc(C)c1 (stereo not drawn),-5%,13µM*
N#CCOc1nc(N2CCOCC2)nc(N2CCOCC2)n1,-1%,6%
O=c1cc(-c2ccccc2)nc2nc(-c3ccco3)[nH]n12,-1%,0.4µM*
CC(C)c1ccc(C2C(C#N)=C(N)N3C(=C2C#N)Sc2ccccc23)cc1 (stereo not drawn),-14%,7.9µM*
COc1ccc(NC(=O)C2CCN(S(=O)(=O)c3cccc(-c4noc(C)n4)c3)CC2)cc1OC,2%,2%
OC[C@H]1O[C@@H]2O[C@H]3[C@H](O)[C@@H](O)[C@@H](O[C@H]4[C@H](O)[C@@H](O)[C@@H](O[C@H]5[C@H](O)[C@@H](O)[C@@H](O[C@H]6[C@H](O)[C@@H](O)[C@@H](O[C@H]7[C@H](O)[C@@H](O)[C@@H](O[C@H]8[C@H](O)[C@@H](O)[C@@H](O[C@H]1[C@H](O)[C@H]2O)O[C@@H]8CO)O[C@@H]7CO)O[C@@H]6CO)O[C@@H]5CO)O[C@@H]4CO)O[C@@H]3CO,15%,-2%
CC(C)=C[C@H]1[C@@H](C(=O)Oc2ccccc2C(C)C)C1(C)C,3%,-5%
COc1c(Cl)cc(Cl)cc1/C=C/C(=O)c1ccc(NC(=O)c2cccs2)cc1,-3%,32µM*
CCc1ccc(NCc2cc3cc4c(cc3n(CC(=O)Nc3ccc(Cl)cc3)c2=O)OCO4)cc1,-1%,16µM*
COc1cc(C(=O)N2CC(=O)Nc3ccc(C)cc3C2c2ccc(F)cc2)cc(OC)c1OC (stereo not drawn),-2%,5%
Cc1ccc(-c2noc(CN(C(=O)c3ccc(C(C)(C)C)cc3)C(C)C)n2)cc1,-4%,3%
S=C1NCCc2ccccc2C1c1ccccc1 (stereo not drawn),?,32µM*
CCOc1ccc(C(=O)Nc2ccc(N3CCCC3)cc2)cc1,-15%,7.9µM*
O=C(N/N=C/c1cc2ccccc2nc1Cl)/C(=C/c1cccs1)NC(=O)c1ccccc1,-7%,25µM*
Cc1ccc(C)c(NC(=O)/C(C#N)=C/c2cn(CC(=O)NCc3ccco3)c3ccccc23)c1,11%,7.9µM*
COc1ccc2c(c1)CCc1c(C(=O)Nc3cc(C)n(Cc4ccc(Cl)cc4)n3)noc1-2,-3%,13µM*
Cc1cc(NC(=O)c2ccc(F)cc2)ccc1-c1cc2ccccc2oc1=O,-2%,5%
SMILES,Cruzain inh Det,Cruzain noTriton
O=C(NC1CC(=O)N(c2cccc(F)c2)C1)c1ccc(S(=O)(=O)N2CCCC2)cc1 (stereo not drawn),-3%,-3%
O=C(Nc1nc2c(s1)CCCC2)c1cccc(S(=O)(=O)N2CCCc3ccccc32)c1,-6%,25µM*
O=c1c(NCCc2ccc(Cl)cc2)nccn1-c1ccccc1,-6%,-26%
N#C/C(=C\c1ccccc1[N+](=O)[O-])c1nc(C2CC2)cs1,-7%,7%
CCOC(=O)c1c(-c2ccccc2Cl)csc1NC(=O)c1cc(S(=O)(=O)N2CCOCC2)ccc1C,-2%,25µM*
COc1cc(Cl)cc2c1Sc1ccccc1/C2=C/CCN(C)C,-9%,1%
CC(=O)c1ccc(NC(=O)c2ccc3c(c2)N(Cc2cccc(Cl)c2)C(=O)c2ccccc2S3(=O)=O)cc1,-2%,10µM*
CCOc1ccc(C2NC(=O)c3sc(=S)n(-c4ccccc4)c3N2)cc1 (stereo not drawn),-12%,-18%
O=C(N/N=C/c1c(O)n(CCC2=CCCCC2)c(=O)[nH]c1=O)c1ccccc1,3%,25µM*
O=C(CN1C(=O)S/C(=C\C=C\c2ccccc2)C1=O)Nc1ccc(O)cc1,-6%,-5%
COc1cc2c(cc1NC(=O)Nc1ccccc1)oc1ccccc12,7%,?
CCOc1ccccc1NC(=O)c1ccccc1-c1nc(-c2ccccc2)no1,-1%,4%
O=C(Nc1nc2ccc(Cl)cc2s1)c1ccco1,-3%,?
Cc1oc2ncn(CC(C)C)c(=O)c2c1C(=O)NCCc1ccc(Cl)cc1,-1%,-15%
Cc1ccc(-n2ncc3c(NC4CCCCCC4)ncnc32)cc1,1%,-12%
CCCn1c(CCC(=O)Nc2cc(C(=O)OC)cc(C(=O)OC)c2)nc2cccnc21,1%,10%
CCCCc1cc(=O)oc2c(CN3CCCC3)c(O)ccc12,25µM*,?
O=C1NCCCc2c1oc1cc(Br)c(O)c(Br)c21,-1%,-10%
CCCCOc1cccc(C(=O)N(Cc2sccc2C)C2CCS(=O)(=O)C2)c1 (stereo not drawn),-8%,?
N#Cc1c(NC(=O)CSc2nc(-c3ccccc3)cc(C(F)(F)F)n2)sc2c1CCC2,-9%,?
COc1ccc(-c2nc(-c3ccccc3)c(NCc3ccccc3)o2)cc1,3%,-2%
Cc1cccc(NC(=O)c2ccc3nc(CCc4ccccc4)oc3c2)c1C,-2%,2%
COc1cc(-c2cc3n(C)c(C)c(CCC(=O)NC4CCC(C)CC4)c(=O)n3n2)cc(OC)c1OC (stereo not drawn),-1%,23%
Cc1c(Cl)cccc1NC(=O)Nc1c[nH]c(=O)[nH]c1=O,2%,20µM*
COc1ccc(NC(=O)Cn2cc(S(=O)(=O)N3CCN(c4ccccc4F)CC3)c3ccccc3c2=O)cc1Cl,-1%,7.9µM*
SMILES,Cruzain inh Det,Cruzain noTriton
COc1ccc(O)c(C(=O)c2cc(C(=O)NCCc3ccccc3)c(=O)n(CCc3ccccc3)c2)c1,-5%,-2%
Cc1cc(C(=O)NCC(=O)OC(C(=O)Nc2cc(C(F)(F)F)ccc2Cl)c2ccccc2)ccc1[N+](=O)[O-] (stereo not drawn),4.5µM*,32µM*
CN1CCN(c2ncc3nc(-c4cc(F)cc(F)c4)c(=O)n(CCc4ccccc4)c3n2)CC1,-19%,5%
COc1ccc(N2CC(NC(=O)C3CCCCC3)CC2=O)cc1 (stereo not drawn),-3%,-8%
CC(C)(C)NCC(O)c1ccccc1Cl (stereo not drawn),3%,-7%
CC1Cc2ccccc2N1Cc1nc2scc(-c3cccs3)c2c(=O)[nH]1 (stereo not drawn),-4%,16µM*
CC(C)C(=O)c1cc2c(cc1NC(=O)Nc1cccc3ccccc13)OCCO2,-2%,25%
Cc1ccc(C)c(Nc2ncnc3c2cnn3-c2ccc(F)cc2)c1,-3%,6%
COCCN1C(=O)C(CC(=O)Nc2ccc(C(=O)O)cc2)SC1=Nc1ccccc1 (stereo not drawn),0%,0%
CCc1cccc(C)c1NC(=O)c1cnn(-c2ccc(OC)cc2)c1C1CCN(C(=O)OC(C)(C)C)CC1,-6%,?
CCOc1ccc(-c2nnn(CC(=O)NCc3ccc(OC)cc3)n2)cc1OCC,0%,24%
CCCCCC(=O)Nc1nc(C)c(-c2csc(Nc3cc(OC)ccc3OC)n2)s1,5%,?
CCN(CCCNC(=O)c1cc2c(=O)[nH]c3ccc(C)cc3c2s1)Cc1ccccc1,-11%,-6%
COc1ccc(C)cc1NC(=O)Nc1ccc(Br)cn1,3%,25µM*

# Screens as filed in PubChem.
